Data taken from ChEMBL document CHEMBL1961873, “Compounds: GSK PKIS; Assays: Nanosyn kinase panel” (2012).

Key:
[1] = target: Calcium/calmodulin-dependent protein kinase type II subunit alpha (Homo sapiens) (UniProt Q9UQM7); details: at 1 µM;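 note: reported value is a mean percent inhibition of CAMK2A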
[2] = target: Calcium/calmodulin-dependent protein kinase type II subunit delta (Homo sapiens) (UniProt Q13557); details: at 0.1 µM
[3] = target: Calcium/calmodulin-dependent protein kinase type II subunit delta (Homo sapiens) (UniProt Q13557); details: at 1 µM
[4] = target: T1, Calcium/calmodulin-dependent protein kinase type IV (Homo sapiens) (UniProt Q16566); details: at 0.1 µM
T1 sequence (whole entry): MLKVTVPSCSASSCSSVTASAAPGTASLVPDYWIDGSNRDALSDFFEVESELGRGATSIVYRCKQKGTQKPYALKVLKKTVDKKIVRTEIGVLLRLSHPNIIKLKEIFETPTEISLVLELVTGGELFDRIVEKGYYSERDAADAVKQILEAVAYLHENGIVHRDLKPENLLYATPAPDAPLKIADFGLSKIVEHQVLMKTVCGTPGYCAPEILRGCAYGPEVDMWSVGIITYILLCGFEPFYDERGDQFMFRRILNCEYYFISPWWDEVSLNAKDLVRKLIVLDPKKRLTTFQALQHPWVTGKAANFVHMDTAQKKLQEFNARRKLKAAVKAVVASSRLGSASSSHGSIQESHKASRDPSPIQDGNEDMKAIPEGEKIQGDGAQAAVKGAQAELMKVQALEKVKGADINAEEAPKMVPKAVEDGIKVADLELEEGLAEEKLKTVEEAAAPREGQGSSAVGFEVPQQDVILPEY

[5] = target: T1, Calcium/calmodulin-dependent protein kinase type IV (Homo sapiens); details: at 1 µM
[6] = target: T2, Serine/threonine-protein kinase Chk1 (Homo sapiens) (UniProt O14757); details: at 0.1 µM
T2 sequence (whole entry): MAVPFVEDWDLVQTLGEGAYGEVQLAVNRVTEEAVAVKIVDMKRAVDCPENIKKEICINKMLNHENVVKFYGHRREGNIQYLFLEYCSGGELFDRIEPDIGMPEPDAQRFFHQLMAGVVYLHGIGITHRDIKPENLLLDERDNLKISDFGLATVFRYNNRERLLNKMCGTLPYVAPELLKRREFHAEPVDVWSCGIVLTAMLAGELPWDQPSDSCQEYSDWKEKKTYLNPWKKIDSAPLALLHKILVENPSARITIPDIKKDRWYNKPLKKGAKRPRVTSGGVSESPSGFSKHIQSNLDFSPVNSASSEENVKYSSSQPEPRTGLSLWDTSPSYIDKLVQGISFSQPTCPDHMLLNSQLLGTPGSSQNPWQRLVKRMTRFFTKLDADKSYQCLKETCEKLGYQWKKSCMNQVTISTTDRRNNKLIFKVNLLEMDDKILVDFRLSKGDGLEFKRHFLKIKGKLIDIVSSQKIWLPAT

[7] = target: T2, Serine/threonine-protein kinase Chk1 (Homo sapiens); details: at 1 µM
[8] = target: Serine/threonine-protein kinase Chk2 (Homo sapiens) (UniProt O96017); details: at 0.1 µM
Chain of Serine/threonine-protein kinase Chk2 (Homo sapiens) (O96017 whole entry): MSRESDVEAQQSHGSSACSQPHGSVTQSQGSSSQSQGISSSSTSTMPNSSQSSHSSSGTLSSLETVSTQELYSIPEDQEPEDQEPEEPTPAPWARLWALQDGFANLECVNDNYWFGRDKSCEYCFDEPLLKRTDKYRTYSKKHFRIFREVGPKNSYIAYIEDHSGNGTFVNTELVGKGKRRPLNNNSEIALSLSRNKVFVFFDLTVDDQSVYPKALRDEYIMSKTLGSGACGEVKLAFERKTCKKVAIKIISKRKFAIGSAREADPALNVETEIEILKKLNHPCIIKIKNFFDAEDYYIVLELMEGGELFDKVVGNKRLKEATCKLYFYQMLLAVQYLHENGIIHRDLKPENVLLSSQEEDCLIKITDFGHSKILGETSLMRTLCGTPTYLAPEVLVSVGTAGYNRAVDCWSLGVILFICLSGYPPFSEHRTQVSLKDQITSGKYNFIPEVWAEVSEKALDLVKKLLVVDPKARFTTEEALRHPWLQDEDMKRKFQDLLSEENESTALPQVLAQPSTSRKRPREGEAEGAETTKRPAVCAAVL

[9] = target: Serine/threonine-protein kinase Chk2 (Homo sapiens) (UniProt O96017); details: at 1 µM
[10] = target: Death-associated protein kinase 1 (Homo sapiens) (UniProt P53355); details: at 0.1 µM
Chain of Death-associated protein kinase 1 (Homo sapiens) (P53355 whole entry, looked up): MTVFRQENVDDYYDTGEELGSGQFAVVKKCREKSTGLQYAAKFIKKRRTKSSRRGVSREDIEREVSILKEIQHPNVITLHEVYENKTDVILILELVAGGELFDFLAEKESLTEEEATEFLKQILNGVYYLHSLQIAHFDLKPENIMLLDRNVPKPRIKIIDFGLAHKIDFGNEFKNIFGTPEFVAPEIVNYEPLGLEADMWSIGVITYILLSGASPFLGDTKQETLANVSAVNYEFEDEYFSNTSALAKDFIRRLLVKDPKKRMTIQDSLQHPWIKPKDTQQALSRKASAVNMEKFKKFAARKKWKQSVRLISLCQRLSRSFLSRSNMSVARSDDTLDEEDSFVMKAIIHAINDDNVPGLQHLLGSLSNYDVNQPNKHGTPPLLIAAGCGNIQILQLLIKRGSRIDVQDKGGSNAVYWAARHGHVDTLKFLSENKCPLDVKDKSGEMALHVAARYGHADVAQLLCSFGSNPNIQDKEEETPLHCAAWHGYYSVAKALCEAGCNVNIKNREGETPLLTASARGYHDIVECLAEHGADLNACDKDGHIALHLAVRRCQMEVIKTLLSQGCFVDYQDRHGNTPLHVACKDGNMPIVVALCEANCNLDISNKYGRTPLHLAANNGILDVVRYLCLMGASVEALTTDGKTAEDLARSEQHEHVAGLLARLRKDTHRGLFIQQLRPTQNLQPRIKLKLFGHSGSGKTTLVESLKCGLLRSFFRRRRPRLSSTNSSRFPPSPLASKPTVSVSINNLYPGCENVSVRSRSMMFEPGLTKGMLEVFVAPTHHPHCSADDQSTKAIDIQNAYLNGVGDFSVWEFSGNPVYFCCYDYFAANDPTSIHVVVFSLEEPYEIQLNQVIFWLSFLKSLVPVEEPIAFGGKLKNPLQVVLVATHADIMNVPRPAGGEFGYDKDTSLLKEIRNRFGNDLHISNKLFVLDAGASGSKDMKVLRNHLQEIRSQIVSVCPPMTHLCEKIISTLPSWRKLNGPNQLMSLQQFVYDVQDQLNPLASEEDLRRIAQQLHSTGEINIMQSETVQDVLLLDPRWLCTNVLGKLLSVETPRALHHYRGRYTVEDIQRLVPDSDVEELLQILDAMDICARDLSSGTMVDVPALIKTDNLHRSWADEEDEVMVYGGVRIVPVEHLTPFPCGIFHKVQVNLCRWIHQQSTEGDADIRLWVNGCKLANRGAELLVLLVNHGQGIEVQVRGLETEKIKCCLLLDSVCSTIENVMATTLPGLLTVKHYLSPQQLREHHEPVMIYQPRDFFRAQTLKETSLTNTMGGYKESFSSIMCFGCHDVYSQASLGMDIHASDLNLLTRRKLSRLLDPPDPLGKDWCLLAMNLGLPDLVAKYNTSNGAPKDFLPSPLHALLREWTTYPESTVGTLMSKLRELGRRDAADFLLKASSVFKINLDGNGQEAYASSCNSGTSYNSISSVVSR

[11] = target: Death-associated protein kinase 1 (Homo sapiens) (UniProt P53355); details: at 1 µM
[12] = target: T3, Serine/threonine-protein kinase DCLK2 (Homo sapiens) (UniProt Q8N568); details: at 0.1 µM
T3 sequence (whole entry): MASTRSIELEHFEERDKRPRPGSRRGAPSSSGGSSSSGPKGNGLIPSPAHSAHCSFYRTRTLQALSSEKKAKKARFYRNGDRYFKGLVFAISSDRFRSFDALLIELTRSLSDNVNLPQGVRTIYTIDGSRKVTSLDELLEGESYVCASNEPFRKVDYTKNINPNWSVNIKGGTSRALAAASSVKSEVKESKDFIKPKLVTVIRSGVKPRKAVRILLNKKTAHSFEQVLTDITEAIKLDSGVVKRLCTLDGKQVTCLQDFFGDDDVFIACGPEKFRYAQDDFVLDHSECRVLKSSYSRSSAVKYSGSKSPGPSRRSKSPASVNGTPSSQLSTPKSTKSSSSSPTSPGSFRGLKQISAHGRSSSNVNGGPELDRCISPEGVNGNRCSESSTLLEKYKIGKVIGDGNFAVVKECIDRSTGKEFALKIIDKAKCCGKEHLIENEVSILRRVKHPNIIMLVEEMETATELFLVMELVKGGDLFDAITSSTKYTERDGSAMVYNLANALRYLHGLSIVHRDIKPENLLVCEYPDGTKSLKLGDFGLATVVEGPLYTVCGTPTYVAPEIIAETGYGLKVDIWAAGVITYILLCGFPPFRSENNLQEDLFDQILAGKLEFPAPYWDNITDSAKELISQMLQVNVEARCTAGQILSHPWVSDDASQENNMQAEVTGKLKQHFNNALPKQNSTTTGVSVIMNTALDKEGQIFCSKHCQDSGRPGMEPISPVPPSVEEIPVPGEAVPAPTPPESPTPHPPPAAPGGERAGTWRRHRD

[13] = target: T3, Serine/threonine-protein kinase DCLK2 (Homo sapiens); details: at 1 µM
[14] = target: MAP kinase-activated protein kinase 2 (Homo sapiens) (UniProt P49137); details: at 0.1 µM
Chain of MAP kinase-activated protein kinase 2 (Homo sapiens) (P49137 whole entry, looked up): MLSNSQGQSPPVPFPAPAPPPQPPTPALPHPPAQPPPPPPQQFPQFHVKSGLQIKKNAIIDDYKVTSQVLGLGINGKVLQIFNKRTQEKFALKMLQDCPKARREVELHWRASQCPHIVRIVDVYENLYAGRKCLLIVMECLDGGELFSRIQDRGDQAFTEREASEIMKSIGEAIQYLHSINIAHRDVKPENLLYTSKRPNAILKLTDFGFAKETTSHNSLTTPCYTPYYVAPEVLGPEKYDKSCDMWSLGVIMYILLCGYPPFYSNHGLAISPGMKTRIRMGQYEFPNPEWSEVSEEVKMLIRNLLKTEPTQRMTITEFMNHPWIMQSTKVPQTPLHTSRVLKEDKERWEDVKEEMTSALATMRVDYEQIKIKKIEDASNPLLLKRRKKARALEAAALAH

[15] = target: MAP kinase-activated protein kinase 2 (Homo sapiens) (UniProt P49137); details: at 1 µM
[16] = target: MAP kinase-activated protein kinase 3 (Homo sapiens) (UniProt Q16644); details: at 0.1 µM
[17] = target: MAP kinase-activated protein kinase 3 (Homo sapiens) (UniProt Q16644); details: at 1 µM
[18] = target: Serine/threonine-protein kinase MARK1 (Homo sapiens) (UniProt Q9P0L2); details: at 0.1 µM
Chain of Serine/threonine-protein kinase MARK1 (Homo sapiens) (Q9P0L2 whole entry, looked up): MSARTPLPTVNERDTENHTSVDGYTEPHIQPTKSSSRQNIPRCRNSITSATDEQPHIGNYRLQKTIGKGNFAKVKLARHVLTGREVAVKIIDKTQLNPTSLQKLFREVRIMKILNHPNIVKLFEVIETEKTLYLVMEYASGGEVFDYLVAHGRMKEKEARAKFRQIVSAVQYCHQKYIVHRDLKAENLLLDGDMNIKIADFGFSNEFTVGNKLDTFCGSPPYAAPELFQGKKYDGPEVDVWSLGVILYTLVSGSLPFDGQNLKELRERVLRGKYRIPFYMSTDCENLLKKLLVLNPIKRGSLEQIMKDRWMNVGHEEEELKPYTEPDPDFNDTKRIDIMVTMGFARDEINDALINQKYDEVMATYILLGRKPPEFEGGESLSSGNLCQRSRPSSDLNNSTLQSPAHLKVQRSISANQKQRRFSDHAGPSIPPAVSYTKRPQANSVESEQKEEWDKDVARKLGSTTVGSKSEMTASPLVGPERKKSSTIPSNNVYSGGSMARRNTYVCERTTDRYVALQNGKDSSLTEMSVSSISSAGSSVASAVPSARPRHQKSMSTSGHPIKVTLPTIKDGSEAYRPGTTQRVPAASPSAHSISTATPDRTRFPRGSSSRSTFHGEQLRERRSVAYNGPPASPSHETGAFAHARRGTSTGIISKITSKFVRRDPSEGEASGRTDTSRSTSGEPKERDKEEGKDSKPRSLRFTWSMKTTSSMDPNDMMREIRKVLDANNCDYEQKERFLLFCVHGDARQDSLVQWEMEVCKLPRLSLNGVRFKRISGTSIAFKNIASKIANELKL

[19] = target: Serine/threonine-protein kinase MARK1 (Homo sapiens) (UniProt Q9P0L2); details: at 1 µM
[20] = target: MAP/microtubule affinity-regulating kinase 3 (Homo sapiens) (UniProt P27448); details: at 0.1 µM;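 note: mean percent inhibition of MARK3 kinase activity, measured within the GSK PKIS screening panel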
Chain of MAP/microtubule affinity-regulating kinase 3 (Homo sapiens) (P27448 whole entry, looked up): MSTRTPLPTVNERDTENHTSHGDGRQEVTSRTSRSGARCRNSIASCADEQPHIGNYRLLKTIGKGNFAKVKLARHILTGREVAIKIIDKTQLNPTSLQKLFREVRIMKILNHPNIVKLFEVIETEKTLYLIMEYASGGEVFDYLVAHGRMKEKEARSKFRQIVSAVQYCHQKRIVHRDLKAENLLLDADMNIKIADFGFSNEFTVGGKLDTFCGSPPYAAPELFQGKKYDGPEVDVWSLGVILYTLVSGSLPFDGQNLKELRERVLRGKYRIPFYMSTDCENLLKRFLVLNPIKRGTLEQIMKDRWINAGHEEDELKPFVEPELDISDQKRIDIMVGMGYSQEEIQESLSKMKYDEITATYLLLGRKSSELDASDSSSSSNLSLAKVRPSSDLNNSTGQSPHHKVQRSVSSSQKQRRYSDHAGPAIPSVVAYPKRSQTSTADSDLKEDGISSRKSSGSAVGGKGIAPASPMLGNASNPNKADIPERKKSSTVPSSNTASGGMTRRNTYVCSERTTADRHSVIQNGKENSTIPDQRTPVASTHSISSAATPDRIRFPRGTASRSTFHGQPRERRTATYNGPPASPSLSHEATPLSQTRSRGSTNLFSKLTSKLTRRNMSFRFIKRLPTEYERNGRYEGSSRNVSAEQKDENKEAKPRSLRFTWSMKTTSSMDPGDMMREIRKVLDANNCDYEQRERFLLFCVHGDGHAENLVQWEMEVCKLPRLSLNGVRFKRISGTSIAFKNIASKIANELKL

Chain of Calcium/calmodulin-dependent protein kinase type II subunit delta (Homo sapiens) (Q13557 whole entry): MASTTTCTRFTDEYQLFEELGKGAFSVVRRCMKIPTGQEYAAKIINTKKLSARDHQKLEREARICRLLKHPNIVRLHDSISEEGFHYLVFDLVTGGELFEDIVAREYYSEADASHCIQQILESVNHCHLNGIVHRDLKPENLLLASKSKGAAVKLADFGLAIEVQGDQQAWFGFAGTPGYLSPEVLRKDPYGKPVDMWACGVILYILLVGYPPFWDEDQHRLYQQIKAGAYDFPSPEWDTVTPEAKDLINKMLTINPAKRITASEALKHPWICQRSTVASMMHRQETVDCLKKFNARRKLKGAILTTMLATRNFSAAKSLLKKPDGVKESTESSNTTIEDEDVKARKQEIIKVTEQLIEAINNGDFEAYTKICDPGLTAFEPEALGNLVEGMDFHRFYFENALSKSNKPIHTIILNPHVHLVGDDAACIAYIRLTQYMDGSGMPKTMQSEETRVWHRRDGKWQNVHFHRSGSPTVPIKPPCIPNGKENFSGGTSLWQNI
Chain of Calcium/calmodulin-dependent protein kinase type II subunit alpha (Homo sapiens) (Q9UQM7 whole entry): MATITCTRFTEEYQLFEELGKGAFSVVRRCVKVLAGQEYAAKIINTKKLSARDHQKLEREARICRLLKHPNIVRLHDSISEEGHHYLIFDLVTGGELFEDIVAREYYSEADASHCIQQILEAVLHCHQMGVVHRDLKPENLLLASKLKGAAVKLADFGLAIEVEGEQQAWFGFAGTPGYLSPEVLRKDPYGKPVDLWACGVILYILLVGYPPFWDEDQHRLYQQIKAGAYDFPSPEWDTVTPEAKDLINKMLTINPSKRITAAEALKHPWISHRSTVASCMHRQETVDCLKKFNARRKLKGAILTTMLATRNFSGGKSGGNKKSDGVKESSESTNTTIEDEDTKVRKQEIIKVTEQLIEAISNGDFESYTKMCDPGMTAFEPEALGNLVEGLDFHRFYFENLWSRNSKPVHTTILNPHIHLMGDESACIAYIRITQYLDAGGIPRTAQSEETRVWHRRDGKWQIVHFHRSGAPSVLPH

SMILES | inhibition [1] | inhibition [2] | inhibition [3] | inhibition [4] | inhibition [5] | inhibition [6] | inhibition [7] | inhibition [8] | inhibition [9] | inhibition [10] | inhibition [11] | inhibition [12] | inhibition [13] | inhibition [14] | inhibition [15] | inhibition [16] | inhibition [17] | inhibition [18] | inhibition [19] | inhibition [20]
NS(=O)(=O)c1ccc(N/N=C2\C(=O)Nc3ccc(C(=O)NCc4ccncc4)cc32)cc1 | 5.1% | 3.39% | 11.8% | -2.17% | -4.16% | 2.58% | 11.1% | 4.18% | 19.2% | 4.72% | 4.92% | 3.49% | 0.04% | 2.73% | 3.71% | 4.05% | 2.16% | 7.5% | 40.7% | 4.2%
COC(=O)Nc1nc2cc(Oc3ccc(NC(=O)Nc4ccccc4)cc3)ccc2[nH]1 | 1.94% | 1.6% | 1.54% | -1.32% | -2.54% | -0.71% | 3.92% | 1.94% | 3.46% | 3.21% | 3.19% | -1.72% | 5.13% | 1.49% | 1.44% | 1.74% | 2.32% | 2.28% | 4.31% | 1.57%
COc1c(C(N)=O)cc(-c2ccc(Cl)cc2)cc1-c1ccc(S(N)(=O)=O)cc1 | 6.07% | 4.78% | 8.49% | -0.13% | 3.77% | -0.02% | 1.33% | 5.72% | 10.5% | 1.52% | 0.56% | -5.08% | 2.52% | 2.42% | 3.46% | 5.57% | 8.63% | 0.41% | 1.61% | -0.24%
CNC(=O)c1sc(-n2cnc3cc(OC)c(OC)cc32)cc1OCc1ccccc1C(F)(F)F | -0.49% | 3.02% | 0.51% | 0.67% | -0.52% | 2.9% | 3.46% | 2.9% | 2.7% | 5.53% | 3% | 0.25% | 2.29% | 1.17% | 1.2% | 3.3% | 2.78% | 2.03% | 4.3% | 0.78%
COc1ccc2ncn(-c3cc(O[C@H](C)c4ccccc4C(F)(F)F)c(C(N)=O)s3)c2c1 | 0.95% | -0.5% | 5.44% | 1.4% | 3.11% | 1.46% | 0.47% | -1.28% | -0.25% | -0.67% | -2.31% | -0.78% | -1.64% | -0.39% | -0.49% | -0.9% | -0.93% | 0.76% | 5.8% | -0.92%
CN1CCC(n2cnc(-c3ccc(F)cc3)c2-c2ccnc(NCCO)n2)CC1 | 3.86% | 1.32% | 3.99% | -3.49% | -5.99% | 1.6% | 6.89% | 4.1% | 5.51% | 4.37% | 5.18% | 1.63% | 0.48% | 2.06% | 2.43% | 27.6% | 37.2% | 3.31% | 7.7% | 4.03%
CS(=O)(=O)CCNCc1ccc(-c2ccc3ncnc(Nc4ccc(OCc5cccc(C(F)(F)F)c5)cc4)c3c2)o1 | 2.36% | 3.02% | 7.55% | -2.56% | -0.39% | 5.09% | 7.64% | 4.17% | 5.4% | 6.71% | 5.63% | 0.29% | 1.78% | 3.06% | 3.74% | 5.88% | 8.3% | 0.99% | 3.78% | 0.32%
OCCCNc1nccc(-c2c(-c3ccc(F)cc3)nn3cc(C(F)(F)F)ccc23)n1 | 3.74% | 2.44% | 6.94% | 0.82% | 1.44% | -0.5% | -1.18% | 2.3% | 2.83% | -0.68% | 1.04% | 0.89% | 2.29% | 0.94% | 0.71% | 30.2% | 36.3% | 0.69% | 3.09% | 0.94%
CC1=C(C(=O)Nc2ccc3[nH]nc(C)c3c2)C(c2ccc(C(F)(F)F)cc2)CC(=O)N1 (stereo not given) | 2.9% | 1.76% | 4.44% | 0.07% | 0.57% | 2.48% | 2.75% | 1.95% | 6.02% | 3.37% | 4.3% | 1.35% | 0.55% | 1.67% | 0.92% | 0.91% | 3.08% | 1.38% | 3.89% | -1.82%
COc1cccc(-n2ncc3c(N/N=C/c4ccc(C(=O)NCCN(C)C)cc4)ncnc32)c1 | 10.4% | 8.19% | 36.1% | 0.48% | 1.87% | 2.47% | 5.69% | 0.95% | 3.14% | 3.46% | 4.78% | 1.42% | 0.78% | 0.79% | 1.08% | 1.89% | 4.06% | 4.25% | 16.7% | 4.78%
